The source of these data is the supplement of paper PMC10515830.

Where a name gives a salt, the structure may show the parent alone.

Holding throughout (conditions): 10 µM; exposure time 6 h
Assay [1] deals with Danio rerio larvae (5 dpf). Put plainly: difference in excitability vs DMSO (percentage points); higher = more excitable than DMSO. In a few lines:
(§1)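 Wild-type zebrafish larvae at 5 dpf were kept in 96-well plates and exposed for 6 h to 100 µL egg water holding library compound at a final concentration of 10 µM. From 3 h into exposure, the plates were held at 28.5 ℃ and photographed every 6 s through a 3-h programme of moving lines and 100 ms, 400Hz tones. Each behaviour was scored by Z-LaP Tracker, a DeepLabCut model, and averaged over 48 larvae per compound. Every value gives the compound mean minus the vehicle control mean, in percentage points.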

Assay [2] has as its system Danio rerio larvae (5 dpf). The experiment in a line: difference in startle response vs DMSO (percentage points); higher = stronger startle than DMSO. A digest of the protocol:
as §1

In assay [3] the test system is Danio rerio larvae (5 dpf). The experiment in a line: difference in activity during first hour vs DMSO (percentage points); higher = more activity than DMSO. A digest of the protocol:
as §1

The test system of assay [4] is Danio rerio larvae (5 dpf). Put plainly: difference in habituation to acoustic stimuli vs DMSO (percentage points); higher = more habituation than DMSO. In a few lines: as §1
Assay [5] concerns Danio rerio larvae (5 dpf). Put plainly: difference in combined optomotor response to red, green and blue moving lines vs DMSO (percentage points); higher = stronger optomotor response than DMSO. In a few lines: as §1

`CC(=O)O[C@]1(C(C)=O)CC[C@H]2[C@@H]3CCC4=CC(=O)CCC4=C3[C@@H](c3ccc(N(C)C)cc3)C[C@@]21C` [Ulipristal Acetate] registered a difference in excitability in assay [1] of 4.89. In addition, in assay [2], the “difference in startle response” value is -8.5. In assay [3], the “difference in activity during first hour” value is -5.48. In assay [4], the “difference in habituation to acoustic stimuli” value (shortened to “difference in habituation”) amounted to 5.46. Also, the difference in assay [5] was -10.6.

In assay [1], `O=C(O[C@@H]1C[C@@H]2C[C@H]3C[C@H](C1)N2CC3=O)c1c[nH]c2ccccc12` [Dolasetron] came in with a difference in excitability of 10.9. Further, the “difference in startle response” value in assay [2] is -3.55. The “difference in activity during first hour” value in assay [3] is 2.6. Also, the “difference in habituation” value in assay [4] worked out at 7.35. The difference in assay [5] was 6.71.

For `O=C1[C@H](CC[C@H](O)c2ccc(F)cc2)[C@@H](c2ccc(O)cc2)N1c1ccc(F)cc1` [Ezetimibe], in assay [1], the difference in excitability amounted to 3.43. In assay [2], the “difference in startle response” value is 3.17. In assay [3], the “difference in activity during first hour” value is -1.12. Besides, the “difference in habituation” value in assay [4] was -7.52. Further, in assay [5], the difference worked out at 7.17.

In the case of `Cc1c2oc3c(C)ccc(C(=O)N[C@@H]4C(=O)N[C@H](C(C)C)C(=O)N5CCC[C@H]5C(=O)N(C)CC(=O)N(C)[C@@H](C(C)C)C(=O)O[C@@H]4C)c3nc-2c(C(=O)N[C@@H]2C(=O)N[C@H](C(C)C)C(=O)N3CCC[C@H]3C(=O)N(C)CC(=O)N(C)[C@@H](C(C)C)C(=O)O[C@@H]2C)c(N)c1=O` [Actinomycin D], in assay [1], the difference in excitability came out at 5.1. Besides, in assay [2], the “difference in startle response” value is -6.8. For the same compound, the “difference in activity during first hour” value in assay [3] turned out to be 6.02. The “difference in habituation” value in assay [4] was 4.18. For the same compound, in assay [5], the difference was -0.162.

For `NCC[C@H](O)C(=O)N[C@@H]1C[C@H](N)[C@@H](O[C@H]2O[C@H](CN)[C@@H](O)[C@H](O)[C@H]2O)[C@H](O)[C@H]1O[C@H]1O[C@H](CO)[C@@H](O)[C@H](N)[C@H]1O` [Amikacin], the difference in excitability in assay [1] was determined as 5.08. Also, the “difference in startle response” value in assay [2] was 3.94. The “difference in activity during first hour” value in assay [3] turned out to be 10.9. For the same compound, the “difference in habituation” value in assay [4] was 2.17. In addition, the difference in assay [5] worked out at 6.4.

Take `Cc1nc2n(c(=O)c1CCN1CCC(c3noc4cc(F)ccc34)CC1)CCCC2` [Risperidone]: in assay [1], the difference in excitability came out at 14.4. For the same compound, the “difference in startle response” value in assay [2] was 5.09. Further, the “difference in activity during first hour” value in assay [3] came to 7.15. Moreover, the “difference in habituation” value in assay [4] came out at 4.04. Besides, the difference in assay [5] was -1.6.

The compound `CCCCCCCCCCC[C@@H](C[C@@H]1OC(=O)[C@H]1CCCCCC)OC(=O)[C@H](CC(C)C)NC=O` [Orlistat] displayed a difference in excitability in assay [1] of 0.283. In addition, in assay [2], the “difference in startle response” value was 0.288. Moreover, in assay [3], the “difference in activity during first hour” value was determined as 10.8. In addition, the “difference in habituation” value in assay [4] is 3.74. Further, in assay [5], the difference is 2.67.

In assay [1], `Cn1cnc([N+](=O)[O-])c1Sc1ncnc2[nH]cnc12` [Azathioprine] came in with a difference in excitability of -3.13. For the same compound, the “difference in startle response” value in assay [2] came to 3.25. In addition, the “difference in activity during first hour” value in assay [3] was -3.18. The “difference in habituation” value in assay [4] is 4.62. Besides, the difference in assay [5] was 1.19.

With `CC(C)NCC(O)c1ccc(O)c(O)c1` (stereo not given) [Isoproterenol (hydrochloride)], the difference in excitability in assay [1] was -11.9. Also, in assay [2], the “difference in startle response” value was -6.4. For the same compound, the “difference in activity during first hour” value in assay [3] was 45.9. In addition, the “difference in habituation” value in assay [4] came to 1.72. Moreover, the difference in assay [5] was 6.58.

As to `CC(C)(C(=O)O)c1ccc(C(O)CCCN2CCC(C(O)(c3ccccc3)c3ccccc3)CC2)cc1` (stereo not given) [Fexofenadine (hydrochloride)], the difference in excitability in assay [1] was 4.09. Besides, the “difference in startle response” value in assay [2] amounted to 2.98. Also, the “difference in activity during first hour” value in assay [3] was determined as 11.3. Also, the “difference in habituation” value in assay [4] is 0.612. In assay [5], the difference turned out to be 5.51.

Regarding `C=C[C@]1(C)C[C@@H](OC(=O)CS[C@@H]2C[C@H]3CC[C@@H](C2)N3C)[C@]2(C)[C@H](C)CC[C@]3(CCC(=O)[C@H]32)[C@@H](C)[C@@H]1O` [Retapamulin], the difference in excitability in assay [1] was 25.1. The “difference in startle response” value in assay [2] was 5.21. Besides, in assay [3], the “difference in activity during first hour” value is -2.58. Also, the “difference in habituation” value in assay [4] turned out to be 1.86. Besides, in assay [5], the difference turned out to be 5.67.

With `CN(C)CCOc1ccc(/C(=C(/CCCl)c2ccccc2)c2ccccc2)cc1` [Toremifene (citrate)], the difference in excitability in assay [1] came out at 4.69. Also, the “difference in startle response” value in assay [2] was -6.57. Besides, in assay [3], the “difference in activity during first hour” value was found to be 9.64. For the same compound, in assay [4], the “difference in habituation” value was -7.15. The difference in assay [5] is -13.3.

In assay [1], `Nc1c(CC(=O)O)cccc1C(=O)c1ccc(Br)cc1` [Bromfenac (sodium salt)] gave a difference in excitability of 22. In addition, the “difference in startle response” value in assay [2] is -1.71. For the same compound, the “difference in activity during first hour” value in assay [3] worked out at 7.18. For the same compound, the “difference in habituation” value in assay [4] was -4.75. Further, the difference in assay [5] is 1.64.

`CC(C)CN(C[C@@H](O)[C@H](Cc1ccccc1)NC(=O)O[C@H]1CCOC1)S(=O)(=O)c1ccc(N)cc1` [Amprenavir]: the difference in excitability in assay [1] was -3.12. In addition, the “difference in startle response” value in assay [2] was -6.45. The “difference in activity during first hour” value in assay [3] was 6.71. Moreover, the “difference in habituation” value in assay [4] amounted to 0.569. In addition, the difference in assay [5] is 7.88.

The compound `C=C(c1ccc(C(=O)O)cc1)c1cc2c(cc1C)C(C)(C)CCC2(C)C` [Bexarotene] gave a difference in excitability in assay [1] of 7.21. Further, the “difference in startle response” value in assay [2] was 1.4. Further, the “difference in activity during first hour” value in assay [3] is -13.5. Besides, the “difference in habituation” value in assay [4] was -4.93. Moreover, in assay [5], the difference was -11.

In assay [1], `CCc1cc(C(N)=S)ccn1` [Ethionamide] yielded a difference in excitability of -2.77. Besides, the “difference in startle response” value in assay [2] is -1. Also, the “difference in activity during first hour” value in assay [3] was -3.96. Further, the “difference in habituation” value in assay [4] turned out to be 0.506. The difference in assay [5] came to 2.57.

As for `CC(=O)OCC(=O)[C@@]12N=C(C)O[C@@H]1C[C@H]1[C@@H]3CCC4=CC(=O)C=C[C@]4(C)[C@H]3[C@@H](O)C[C@@]12C` [Deflazacort], the difference in excitability in assay [1] came out at 13.1. In addition, the “difference in startle response” value in assay [2] is 3.69. Moreover, in assay [3], the “difference in activity during first hour” value is -3.59. Moreover, in assay [4], the “difference in habituation” value is -1.6. Moreover, the difference in assay [5] is 13.9.

In turn, `N#Cc1ccc(Oc2ccc3c(c2)COB3O)cc1` registered a difference in excitability in assay [1] of -2.19. The “difference in startle response” value in assay [2] was -0.784. For the same compound, in assay [3], the “difference in activity during first hour” value was -16.9. In addition, the “difference in habituation” value in assay [4] is -15.1. Also, in assay [5], the difference is -18.2.

`NCCNCCNCCN` [Trientine (hydrochloride)] returned a difference in excitability in assay [1] of 15.9. Further, the “difference in startle response” value in assay [2] is -0.163. Also, the “difference in activity during first hour” value in assay [3] was 13. Besides, in assay [4], the “difference in habituation” value is -1.81. For the same compound, the difference in assay [5] is -9.36.

Compound `C=CC1=C(C(=O)O)N2C(=O)[C@@H](NC(=O)/C(=N\OCC(=O)O)c3csc(N)n3)[C@H]2SC1` [Cefixime] showed a difference in excitability in assay [1] of -0.725. In addition, in assay [2], the “difference in startle response” value is -0.605. In addition, in assay [3], the “difference in activity during first hour” value turned out to be 11.6. In addition, in assay [4], the “difference in habituation” value was 8.39. Also, the difference in assay [5] was 10.8.

For the compound `CCCN[C@H]1CCc2nc(N)sc2C1` [(S)-Pramipexole (hydrochloride)], the difference in excitability in assay [1] turned out to be 6.47. The “difference in startle response” value in assay [2] was -2.57. Moreover, the “difference in activity during first hour” value in assay [3] was -10.9. The “difference in habituation” value in assay [4] stood at 5.7. Besides, the difference in assay [5] stood at 0.342.

In assay [1], `Cl.N=C(N)NCCC[C@H](N)C(=O)O` [L-Arginine (hydrochloride)] showed a difference in excitability of 4.03. The “difference in startle response” value in assay [2] was -4.09. In assay [3], the “difference in activity during first hour” value was determined as 10.1. Also, in assay [4], the “difference in habituation” value was 2.29. The difference in assay [5] amounted to 0.624.

`CC[C@H](Nc1ncnc2[nH]cnc12)c1nc2cccc(F)c2c(=O)n1-c1ccccc1` gave a difference in excitability in assay [1] of 5.3. In assay [2], the “difference in startle response” value was determined as 1.19. In addition, in assay [3], the “difference in activity during first hour” value was -0.052. In addition, the “difference in habituation” value in assay [4] was -0.933. Besides, the difference in assay [5] was 2.36.

Regarding `COc1cc(Cc2cnc(N)nc2N)cc(OC)c1OC` [Trimethoprim], in assay [1], the difference in excitability is 2.02. In assay [2], the “difference in startle response” value was 3.93. The “difference in activity during first hour” value in assay [3] came out at 12.5. In assay [4], the “difference in habituation” value is -7.9. The difference in assay [5] turned out to be 12.7.
